Test [1] concerns the target T1, Muscle, skeletal receptor tyrosine-protein kinase (Homo sapiens) (UniProt O15146).
T1 sequence (whole entry): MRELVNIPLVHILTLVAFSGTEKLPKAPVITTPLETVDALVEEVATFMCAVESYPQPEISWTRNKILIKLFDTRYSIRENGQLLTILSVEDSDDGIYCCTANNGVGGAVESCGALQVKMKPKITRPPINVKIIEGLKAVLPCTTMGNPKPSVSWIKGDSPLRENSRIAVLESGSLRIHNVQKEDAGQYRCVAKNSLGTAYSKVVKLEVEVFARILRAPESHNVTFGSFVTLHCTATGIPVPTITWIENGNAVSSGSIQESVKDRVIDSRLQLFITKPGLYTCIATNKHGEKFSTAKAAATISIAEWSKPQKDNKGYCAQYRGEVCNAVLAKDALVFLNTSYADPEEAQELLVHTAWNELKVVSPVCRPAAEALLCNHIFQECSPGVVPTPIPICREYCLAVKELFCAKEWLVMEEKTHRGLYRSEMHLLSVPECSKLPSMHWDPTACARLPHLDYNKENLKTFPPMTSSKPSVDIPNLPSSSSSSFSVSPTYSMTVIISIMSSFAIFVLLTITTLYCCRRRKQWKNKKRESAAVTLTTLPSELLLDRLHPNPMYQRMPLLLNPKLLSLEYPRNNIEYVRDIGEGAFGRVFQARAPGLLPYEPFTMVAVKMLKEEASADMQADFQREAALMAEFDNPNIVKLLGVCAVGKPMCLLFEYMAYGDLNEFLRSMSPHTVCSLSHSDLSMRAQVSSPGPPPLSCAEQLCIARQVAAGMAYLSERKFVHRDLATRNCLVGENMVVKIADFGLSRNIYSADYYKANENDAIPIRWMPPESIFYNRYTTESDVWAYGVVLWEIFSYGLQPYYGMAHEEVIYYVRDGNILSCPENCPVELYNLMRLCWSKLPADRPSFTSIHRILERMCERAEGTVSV
To be noted: at 1 µM.

Test [2] concerns the target T1, Muscle, skeletal receptor tyrosine-protein kinase (Homo sapiens). To be noted: at 10 µM.
Test [3] concerns the target T2, Serine/threonine-protein kinase Nek11 (Homo sapiens) (UniProt Q8NG66).
T2 sequence (whole entry): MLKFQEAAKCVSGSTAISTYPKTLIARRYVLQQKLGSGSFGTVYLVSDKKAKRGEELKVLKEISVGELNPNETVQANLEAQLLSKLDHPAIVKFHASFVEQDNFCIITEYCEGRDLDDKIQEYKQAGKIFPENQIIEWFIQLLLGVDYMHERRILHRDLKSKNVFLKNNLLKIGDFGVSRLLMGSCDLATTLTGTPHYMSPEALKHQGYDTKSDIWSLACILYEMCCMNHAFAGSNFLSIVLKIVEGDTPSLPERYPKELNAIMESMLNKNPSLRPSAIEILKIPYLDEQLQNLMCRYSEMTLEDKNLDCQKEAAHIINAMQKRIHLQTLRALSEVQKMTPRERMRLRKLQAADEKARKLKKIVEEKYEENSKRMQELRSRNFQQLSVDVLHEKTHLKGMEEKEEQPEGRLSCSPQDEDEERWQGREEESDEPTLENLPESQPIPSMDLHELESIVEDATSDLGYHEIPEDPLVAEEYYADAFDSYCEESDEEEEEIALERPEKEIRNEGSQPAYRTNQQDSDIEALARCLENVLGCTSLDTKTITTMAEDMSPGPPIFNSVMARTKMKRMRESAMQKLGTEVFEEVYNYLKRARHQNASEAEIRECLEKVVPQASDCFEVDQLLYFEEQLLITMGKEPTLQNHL
To be noted: at 1 µM.

For test [4], the target named is T2, Serine/threonine-protein kinase Nek11 (Homo sapiens). To be noted: at 10 µM.
Test [5] deals with T3, Serine/threonine-protein kinase Nek2 (Homo sapiens) (UniProt P51955).
T3 sequence (whole entry): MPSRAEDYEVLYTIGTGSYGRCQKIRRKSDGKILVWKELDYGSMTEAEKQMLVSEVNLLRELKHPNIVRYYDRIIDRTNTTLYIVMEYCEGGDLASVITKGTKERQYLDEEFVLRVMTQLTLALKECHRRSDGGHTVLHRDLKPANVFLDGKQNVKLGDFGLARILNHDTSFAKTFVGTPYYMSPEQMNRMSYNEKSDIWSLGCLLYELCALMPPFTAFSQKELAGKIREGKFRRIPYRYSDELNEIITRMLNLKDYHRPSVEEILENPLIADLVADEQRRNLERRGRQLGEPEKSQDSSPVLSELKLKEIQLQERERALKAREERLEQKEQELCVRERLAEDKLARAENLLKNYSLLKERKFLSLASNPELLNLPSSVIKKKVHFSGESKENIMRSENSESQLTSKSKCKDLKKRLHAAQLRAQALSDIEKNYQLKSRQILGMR
Particulars: at 1 µM.

Test [6] concerns the target T3, Serine/threonine-protein kinase Nek2 (Homo sapiens). To be noted: at 10 µM.
In test [7] the target is T4, Serine/threonine-protein kinase Nek3 (Homo sapiens) (UniProt P51956).
T4 sequence (whole entry): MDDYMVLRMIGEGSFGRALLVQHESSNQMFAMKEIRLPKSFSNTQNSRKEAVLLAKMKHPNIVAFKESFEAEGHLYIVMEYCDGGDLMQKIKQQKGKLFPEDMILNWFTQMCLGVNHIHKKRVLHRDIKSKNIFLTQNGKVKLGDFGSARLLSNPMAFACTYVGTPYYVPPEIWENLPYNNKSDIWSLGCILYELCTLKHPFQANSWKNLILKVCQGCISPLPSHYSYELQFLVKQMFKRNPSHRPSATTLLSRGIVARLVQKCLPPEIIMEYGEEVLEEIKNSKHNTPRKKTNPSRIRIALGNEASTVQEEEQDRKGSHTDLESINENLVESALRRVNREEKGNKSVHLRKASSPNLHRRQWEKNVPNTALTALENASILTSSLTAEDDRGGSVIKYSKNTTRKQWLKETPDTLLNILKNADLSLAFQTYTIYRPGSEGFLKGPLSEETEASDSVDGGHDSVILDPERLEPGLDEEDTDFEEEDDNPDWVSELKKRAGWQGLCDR
To be noted: at 1 µM.

Test [8] has as its target T4, Serine/threonine-protein kinase Nek3 (Homo sapiens). To be noted: at 10 µM.
Test [9] addresses Serine/threonine-protein kinase tousled-like 2 (Homo sapiens) (UniProt Q86UE8). To be noted: at 1 µM.
The target is the same in test [10]. To be noted: at 10 µM.
Test [11] concerns the target T5, Testis-specific serine/threonine-protein kinase 1 (Homo sapiens) (UniProt Q9BXA7).
T5 sequence (whole entry): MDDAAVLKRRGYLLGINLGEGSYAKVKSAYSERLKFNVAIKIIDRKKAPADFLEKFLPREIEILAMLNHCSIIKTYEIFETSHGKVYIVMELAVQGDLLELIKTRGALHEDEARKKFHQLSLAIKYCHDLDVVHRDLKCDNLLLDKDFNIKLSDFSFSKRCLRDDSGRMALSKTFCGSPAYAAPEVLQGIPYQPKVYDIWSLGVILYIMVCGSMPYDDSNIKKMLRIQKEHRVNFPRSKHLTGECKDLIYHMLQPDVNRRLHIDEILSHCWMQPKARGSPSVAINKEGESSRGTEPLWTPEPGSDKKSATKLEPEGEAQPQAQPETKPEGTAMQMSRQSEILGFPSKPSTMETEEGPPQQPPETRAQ
Particulars: at 1 µM.

In test [12] the target is T5, Testis-specific serine/threonine-protein kinase 1 (Homo sapiens). Particulars: at 10 µM.
Test [13] concerns the target T6, Testis-specific serine/threonine-protein kinase 2 (Homo sapiens) (UniProt Q96PF2).
T6 sequence (whole entry): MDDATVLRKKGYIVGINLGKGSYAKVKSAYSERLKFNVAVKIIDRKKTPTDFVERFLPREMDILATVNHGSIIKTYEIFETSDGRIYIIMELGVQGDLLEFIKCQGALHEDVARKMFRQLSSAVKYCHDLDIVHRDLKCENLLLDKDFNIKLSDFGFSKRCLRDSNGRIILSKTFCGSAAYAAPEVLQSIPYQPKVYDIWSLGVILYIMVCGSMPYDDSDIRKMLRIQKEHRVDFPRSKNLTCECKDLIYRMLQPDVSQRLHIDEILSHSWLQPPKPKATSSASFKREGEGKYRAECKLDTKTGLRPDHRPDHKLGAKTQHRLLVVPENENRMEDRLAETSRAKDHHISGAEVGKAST
Particulars: at 10 µM.

For test [14], the target named is T7, Tyrosine-protein kinase Tec (Homo sapiens) (UniProt P42680).
T7 sequence (whole entry): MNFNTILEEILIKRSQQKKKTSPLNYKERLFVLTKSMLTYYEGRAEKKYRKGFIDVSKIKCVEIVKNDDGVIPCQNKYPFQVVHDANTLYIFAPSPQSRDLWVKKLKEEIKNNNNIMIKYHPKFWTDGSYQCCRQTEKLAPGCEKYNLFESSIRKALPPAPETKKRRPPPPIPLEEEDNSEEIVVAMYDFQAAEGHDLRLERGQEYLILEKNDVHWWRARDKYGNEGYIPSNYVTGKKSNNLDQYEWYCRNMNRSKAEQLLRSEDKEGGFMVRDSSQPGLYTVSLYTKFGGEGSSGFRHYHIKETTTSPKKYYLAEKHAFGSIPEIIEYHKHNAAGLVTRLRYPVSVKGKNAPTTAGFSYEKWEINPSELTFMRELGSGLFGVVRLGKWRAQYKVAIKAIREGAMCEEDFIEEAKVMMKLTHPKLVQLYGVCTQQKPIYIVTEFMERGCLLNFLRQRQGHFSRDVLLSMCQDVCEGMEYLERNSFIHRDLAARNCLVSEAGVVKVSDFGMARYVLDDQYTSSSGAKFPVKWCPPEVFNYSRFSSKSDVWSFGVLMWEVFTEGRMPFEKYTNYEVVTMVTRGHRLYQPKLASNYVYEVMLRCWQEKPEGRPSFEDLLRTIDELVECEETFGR
To be noted: at 1 µM.

Test [15] deals with T7, Tyrosine-protein kinase Tec (Homo sapiens). Particulars: at 10 µM.
Test [16] deals with Angiopoietin-1 receptor (Homo sapiens) (UniProt Q02763). Particulars: at 1 µM.
Test [17] shares this target. Particulars: at 10 µM.
For test [18], the target named is High affinity nerve growth factor receptor (Homo sapiens) (UniProt P04629). To be noted: at 1 µM.
For test [19] the target is unchanged. To be noted: at 10 µM.
Test [20] addresses BDNF/NT-3 growth factors receptor (Homo sapiens) (UniProt Q16620). To be noted: at 1 µM.

High affinity nerve growth factor receptor (Homo sapiens), sequence (P04629 33-796 limits assumed): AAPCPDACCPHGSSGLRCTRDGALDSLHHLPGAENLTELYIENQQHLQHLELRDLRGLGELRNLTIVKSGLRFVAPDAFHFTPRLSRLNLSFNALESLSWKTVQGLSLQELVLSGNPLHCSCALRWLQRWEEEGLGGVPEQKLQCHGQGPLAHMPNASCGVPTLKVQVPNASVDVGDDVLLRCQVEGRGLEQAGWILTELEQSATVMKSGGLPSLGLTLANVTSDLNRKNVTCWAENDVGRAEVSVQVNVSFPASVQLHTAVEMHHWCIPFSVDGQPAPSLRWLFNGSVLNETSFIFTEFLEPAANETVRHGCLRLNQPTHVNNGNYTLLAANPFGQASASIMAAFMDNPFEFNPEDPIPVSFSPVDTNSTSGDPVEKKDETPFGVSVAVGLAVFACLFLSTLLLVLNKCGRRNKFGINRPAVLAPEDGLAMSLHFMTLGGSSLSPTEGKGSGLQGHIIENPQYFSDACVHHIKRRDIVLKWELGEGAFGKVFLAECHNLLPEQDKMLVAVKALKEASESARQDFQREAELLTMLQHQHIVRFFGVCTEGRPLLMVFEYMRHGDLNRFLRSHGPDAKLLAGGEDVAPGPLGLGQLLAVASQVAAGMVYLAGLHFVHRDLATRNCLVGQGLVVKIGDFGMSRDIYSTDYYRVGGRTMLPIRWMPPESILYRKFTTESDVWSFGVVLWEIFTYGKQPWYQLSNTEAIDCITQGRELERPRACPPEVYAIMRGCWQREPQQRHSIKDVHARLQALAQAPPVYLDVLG
Serine/threonine-protein kinase tousled-like 2 (Homo sapiens), sequence (Q86UE8 whole entry, looked up): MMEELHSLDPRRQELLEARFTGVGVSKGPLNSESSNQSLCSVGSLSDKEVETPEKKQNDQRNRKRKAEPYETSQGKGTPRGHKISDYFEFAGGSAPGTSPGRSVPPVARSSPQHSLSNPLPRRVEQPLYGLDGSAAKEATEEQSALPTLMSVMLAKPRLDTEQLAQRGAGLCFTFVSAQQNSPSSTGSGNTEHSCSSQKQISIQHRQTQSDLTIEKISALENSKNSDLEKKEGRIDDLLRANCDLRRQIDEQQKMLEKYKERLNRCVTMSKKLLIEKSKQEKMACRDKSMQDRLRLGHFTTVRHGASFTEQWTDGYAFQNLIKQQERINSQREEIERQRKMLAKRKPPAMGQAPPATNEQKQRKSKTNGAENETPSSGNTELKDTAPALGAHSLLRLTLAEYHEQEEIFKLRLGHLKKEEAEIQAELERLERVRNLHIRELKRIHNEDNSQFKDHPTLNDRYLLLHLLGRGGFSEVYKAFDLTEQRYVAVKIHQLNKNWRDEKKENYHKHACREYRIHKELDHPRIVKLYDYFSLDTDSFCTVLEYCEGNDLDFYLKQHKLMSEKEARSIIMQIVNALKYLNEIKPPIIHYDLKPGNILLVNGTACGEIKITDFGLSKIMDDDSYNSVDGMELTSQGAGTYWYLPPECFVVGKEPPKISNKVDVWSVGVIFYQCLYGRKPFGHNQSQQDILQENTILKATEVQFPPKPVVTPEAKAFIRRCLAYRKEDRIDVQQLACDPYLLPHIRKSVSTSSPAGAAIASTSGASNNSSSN
BDNF/NT-3 growth factors receptor (Homo sapiens), sequence (Q16620 32-822 limits assumed): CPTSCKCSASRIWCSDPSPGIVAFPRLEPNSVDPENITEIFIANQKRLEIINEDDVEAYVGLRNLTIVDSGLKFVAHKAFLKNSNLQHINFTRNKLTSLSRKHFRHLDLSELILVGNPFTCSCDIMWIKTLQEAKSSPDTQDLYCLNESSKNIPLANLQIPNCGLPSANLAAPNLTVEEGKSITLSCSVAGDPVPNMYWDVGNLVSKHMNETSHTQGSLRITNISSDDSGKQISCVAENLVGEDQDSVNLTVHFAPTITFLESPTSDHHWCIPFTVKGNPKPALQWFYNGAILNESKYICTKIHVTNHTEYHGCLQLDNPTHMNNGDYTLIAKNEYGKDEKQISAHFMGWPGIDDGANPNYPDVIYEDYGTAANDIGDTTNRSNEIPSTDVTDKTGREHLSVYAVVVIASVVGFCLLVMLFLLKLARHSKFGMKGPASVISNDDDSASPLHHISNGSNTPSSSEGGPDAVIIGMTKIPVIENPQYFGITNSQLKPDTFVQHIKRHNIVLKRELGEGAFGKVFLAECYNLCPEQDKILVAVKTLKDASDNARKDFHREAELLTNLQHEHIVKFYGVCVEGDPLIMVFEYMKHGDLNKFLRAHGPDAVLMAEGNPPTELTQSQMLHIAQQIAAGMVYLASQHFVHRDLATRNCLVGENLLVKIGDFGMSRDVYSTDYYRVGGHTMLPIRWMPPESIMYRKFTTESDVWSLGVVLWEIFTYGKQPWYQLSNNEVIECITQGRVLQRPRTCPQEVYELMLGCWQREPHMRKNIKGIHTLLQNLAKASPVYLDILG
Angiopoietin-1 receptor (Homo sapiens), sequence (Q02763 whole entry): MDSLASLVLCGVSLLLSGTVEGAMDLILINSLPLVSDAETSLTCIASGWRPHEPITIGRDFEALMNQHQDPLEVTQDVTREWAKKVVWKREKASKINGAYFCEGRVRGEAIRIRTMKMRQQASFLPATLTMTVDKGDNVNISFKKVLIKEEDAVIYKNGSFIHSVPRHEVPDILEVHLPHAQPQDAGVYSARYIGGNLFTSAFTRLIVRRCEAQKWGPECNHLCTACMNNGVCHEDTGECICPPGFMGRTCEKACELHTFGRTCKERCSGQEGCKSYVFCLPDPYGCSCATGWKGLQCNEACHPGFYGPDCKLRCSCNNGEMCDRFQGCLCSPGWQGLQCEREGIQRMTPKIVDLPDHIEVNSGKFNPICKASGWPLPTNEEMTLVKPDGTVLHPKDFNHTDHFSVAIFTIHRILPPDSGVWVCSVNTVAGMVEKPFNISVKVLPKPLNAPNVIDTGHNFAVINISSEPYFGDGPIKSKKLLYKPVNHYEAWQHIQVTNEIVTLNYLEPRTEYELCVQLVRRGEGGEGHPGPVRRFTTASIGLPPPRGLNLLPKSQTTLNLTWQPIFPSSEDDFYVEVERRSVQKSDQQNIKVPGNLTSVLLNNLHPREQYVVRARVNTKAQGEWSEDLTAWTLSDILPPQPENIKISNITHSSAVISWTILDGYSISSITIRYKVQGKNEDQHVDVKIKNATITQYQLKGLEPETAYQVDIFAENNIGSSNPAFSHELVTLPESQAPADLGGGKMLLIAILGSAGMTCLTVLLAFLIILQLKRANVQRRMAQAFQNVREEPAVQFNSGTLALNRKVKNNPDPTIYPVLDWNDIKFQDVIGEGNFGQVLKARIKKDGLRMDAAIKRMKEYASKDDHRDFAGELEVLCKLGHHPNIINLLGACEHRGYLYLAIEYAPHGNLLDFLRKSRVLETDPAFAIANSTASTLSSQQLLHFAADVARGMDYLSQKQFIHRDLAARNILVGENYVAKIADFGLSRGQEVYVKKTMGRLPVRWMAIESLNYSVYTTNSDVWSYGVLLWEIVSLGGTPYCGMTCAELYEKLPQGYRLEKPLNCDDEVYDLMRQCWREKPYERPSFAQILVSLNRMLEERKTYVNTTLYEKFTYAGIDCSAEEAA

Consider `CC(=O)O/N=C1\C(=C2\C(=O)Nc3cc(Br)ccc32)Nc2ccccc21`, for which the residual activity in test [1] is 73%; in [2] it was 51%; in test [3], 60%; in test [4], 67%; in test [5], 101%; in [6] it was 87%. The residual activity was found to be 82% in test [7]; 84% in test [8]; 92% in test [9]; 86% in test [10]; 92% in test [11]; 86% in test [12]. Also, the residual activity in [13] was 92%; in test [14] it was 59%; in test [15], 21%; in [16], 86%; in test [17], 87%; in test [18], 6%. For the same compound, the residual activity in [19] amounted to 0%; in [20], 29%.
As for `N#CC(C#N)=C(N)/C(C#N)=C/c1ccc(O)cc1`, the residual activity in test [2] was 82%; in test [3] it was 75%; in test [4], 97%; in test [5], 91%; in test [6], 100%; in [9] it was 100%. The residual activity amounted to 95% in test [10]; 98% in [11]; 96% in test [12]; 90% in [14]; 88% in test [15]; 84% in [16]. The residual activity is 74% in [17], 121% in test [18], 119% in test [19] and 99% in [20].
Turning to `CC(=O)c1ccc(N2CCOCC2)cc1O`, the residual activity came out at 105% in test [1]; 81% in test [2]; 84% in test [5]; 104% in [6]; 77% in [8]; 103% in [9]. The residual activity was 95% in [10]; 98% in test [11]; 94% in test [12]; 104% in [13]; 104% in [14]; 91% in test [15]. Also, the residual activity in [16] worked out at 79%; in test [17], 83%; in [20] it was 84%.

The values are drawn from ChEMBL document CHEMBL2218924, “A broad activity screen in support of a chemogenomic map for kinase signalling research and drug discovery” (Biochem J, 2013).
